Compound activity from PubChem.
Vaccinia mCherry – inhibitors of vaccinia virus infection (mCherry reporter signal); Vaccinia virus mCherry reporter infection, fluorescence; Potency, µM (doses to about 36.5 µM), for the others: at the top dose activity change, negative = inhibition, hits mostly inhibitors; 310,000 compounds, 0.63% hits; calls by dose curve; tested in A549 cells; also: potency is read from the fitted curve at half-maximal effect; nearly all actives have a fitted effect of over 35% in size
Vaccinia Venus – vaccinia inhibition (Venus reporter); Vaccinia virus Venus reporter expression, fluorescence; 330,000 compounds, 0.46% hits; Potency, µM (doses to about 36.5 µM), inactives show at the top dose activity change, negative = inhibition, most hits filed as inhibitors; calls by dose curve; tested in A549 cells; also: potency is read from the fitted curve at half-maximal effect; nearly all actives have a fitted effect of over 30% in size
FMDV inh – antivirals against foot and mouth disease virus | Potency, µM (doses to about 57.9 µM), for inactives: at the highest dose activity change, negative = inhibition, actives largely listed as inhibitors | FMDV antiviral cell-based qHTS | 410,000 compounds, 1.2% hits | AID 1159524; calls by dose curve; tested in HEK293T cells; also: read-out not given here; potency is read from the fitted curve at half-maximal effect; nearly all actives have a fitted effect of over 45% in size
HCV inh – blocks hepatitis C virus | Huh7.5.1 HCVcc-Cre infection, luciferase reporter, 44 h | Potency, µM (doses to about 41.8 µM), for the others: top-dose activity change, negative = inhibition, most hits filed as inhibitors | 340,000 compounds, 3.4% hits; active = well fitted inhibition curve with a large enough effect; inconclusive = small, poorly fitted or top-dose-only effect, or another doubt; inactive = no such curve, though single readings can be large or run the other way; also: potency is read from the fitted curve at half-maximal effect
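Infectious HCVcc-Cre (~0.5 moi) was added to cells just after compound, with cells seeded 4 h earlier at 1,000 per well. Luciferase activity after 44 h culture reported infection; substrate was incubated 15 min at room temperature before reading.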
HCMV inh – blocks human cytomegalovirus replication; HFF cells, HCMV-luciferase reporter, 72 h; stronger effect = lower value; activity change, negative = inhibition, % at 57.5 µM; 410,000 compounds, 4.5% hits; in the data active = activity change below about -60%; inconclusive = no clear call, values can overlap the other calls; inactive = above about -39%
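HFF cells seeded 16 h at 37C, treated with compounds, infected with luciferase-reporter HCMV at MOI 1 PFU/cell; luciferase read at 72 h post infection, normalized to buffer-only and Salinomycin controls.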
* hit, by the source's call; i = inactive; ? = inconclusive; · = no result given; [ ] = another dose, or the depositor's remark. Compounds with a hit are over-represented: about 7.3% of the library has one in this group of screens. % is scaled to controls: 0 for no effect and ±100 for the full control effect.

SMILES	Vaccinia mCherry	Vaccinia Venus	FMDV inh	HCV inh	HCMV inh
Cc1ccc(C(=O)COC(=O)c2nc(Cl)ccc2Cl)cc1	-16%	9%	55%	2%	16
O=C1C(Cc2ccccc2)NC(=S)N1Cc1ccccc1 (stereo unspecified)	·	·	-7%	7%	-20
CC12CCC3c4ccc(O)cc4CCC3C1CCC2O (stereo unspecified)	·	·	-12%	·	·
CN(C)S(=O)(=O)N1CCC(Oc2ccc(C(=O)NCC(C)(C)CO)cc2)CC1	-16%	-12%	4%	18%	-64*
CC(=O)C(=Cc1ccc(-c2ccccc2)cc1)C(=O)c1ccccc1	-5%	-13%	22µM*	·	41
COc1ccc(Cl)cc1N(CC(=O)NC(C)(C)C)S(=O)(=O)c1ccc(C)c([N+](=O)[O-])c1	-7%	-16%	-11%	1%	-76*
COc1ccc(-n2nc3c(N4CCC(C(=O)NCCc5ccccc5)CC4)nnc(C)c3c2C)cc1	?	?	-23%	·	2
O=C(NCc1ccccn1)c1cc(-c2ccccc2)nc2ccccc12	-15%	2%	-17%	-12%	54
COc1ccc(-c2csc(NC(=O)C3COc4ccccc4O3)n2)cc1OC (stereo unspecified)	-37%	-19%	?	11µM*	-8
Nc1nc(N)c2cc(S(=O)(=O)c3ccc4ccccc4c3)ccc2n1	?	?	-17%	·	-82*
COc1ccc(C(C)N(C)Cc2nc(N3CCN(C(=O)c4ccco4)CC3)c3ccccc3n2)cc1 (stereo unspecified)	2%	0%	7%	·	·
Cc1ccc(C)c(CN2C(=O)c3ccccc3S(=O)(=O)c3ccc(C(=O)N4CCN(c5ccccn5)CC4)cc32)c1	-6%	-12%	-4%	·	-71*
COc1cc(CCCN2CCNC[C@H]2Cc2ccc(O)cc2)cc(OC)c1OC	i	0%	-1%	6%	1
Cc1cc(=O)c(C(=O)O)c(C)n1-c1ccccc1	-7%	-10%	0%	-16%	-62*
COc1ccc(NC(=O)CCN2C(=O)NC3(CCCC3)C2=O)cc1Cl	·	·	-14%	0%	5
O=C(NC1CCCCCC1)C1CCN(C(=O)N2CCOc3ccccc32)CC1	-8%	-12%	-16%	·	47
O=S(=O)(Nc1ccc2nc(-c3cccc(Cl)c3)nn2c1)c1ccco1	·	·	·	·	28
C[C@H](CO)N1C[C@H](C)[C@@H](CN(C)S(=O)(=O)c2ccc(F)cc2)Oc2cc(Br)ccc2S1(=O)=O	·	·	·	·	-2
CC1(C(=O)Nc2cccc(Oc3ccccc3)c2)Cc2c(-c3ccc4c(c3)OCO4)ccnc2O1 (stereo unspecified)	-5%	-26%	-7%	·	-67*
Cc1ccc(Sc2ncccc2C(=O)O)c(C)c1	i	-11%	-10%	3%	-16
